Laboratory results as given in article PMC4336329 (PLoS ONE, 2015).
Hit rate of the full screen: of about 310,000 compounds, about 14,000 (4.5%) showed an effect of 50% or more. The effect is printed as a negative number. The sample as a whole holds a higher share of strong results than the screen did.

biological target: human ether-à-go-go-related gene (hERG) potassium channel (human, UniProt Q12809); assay: primary screen, population patch clamp on CHO cells stably expressing hERG; higher = less effect of the substance
Sequence (Q12809 whole entry, looked up): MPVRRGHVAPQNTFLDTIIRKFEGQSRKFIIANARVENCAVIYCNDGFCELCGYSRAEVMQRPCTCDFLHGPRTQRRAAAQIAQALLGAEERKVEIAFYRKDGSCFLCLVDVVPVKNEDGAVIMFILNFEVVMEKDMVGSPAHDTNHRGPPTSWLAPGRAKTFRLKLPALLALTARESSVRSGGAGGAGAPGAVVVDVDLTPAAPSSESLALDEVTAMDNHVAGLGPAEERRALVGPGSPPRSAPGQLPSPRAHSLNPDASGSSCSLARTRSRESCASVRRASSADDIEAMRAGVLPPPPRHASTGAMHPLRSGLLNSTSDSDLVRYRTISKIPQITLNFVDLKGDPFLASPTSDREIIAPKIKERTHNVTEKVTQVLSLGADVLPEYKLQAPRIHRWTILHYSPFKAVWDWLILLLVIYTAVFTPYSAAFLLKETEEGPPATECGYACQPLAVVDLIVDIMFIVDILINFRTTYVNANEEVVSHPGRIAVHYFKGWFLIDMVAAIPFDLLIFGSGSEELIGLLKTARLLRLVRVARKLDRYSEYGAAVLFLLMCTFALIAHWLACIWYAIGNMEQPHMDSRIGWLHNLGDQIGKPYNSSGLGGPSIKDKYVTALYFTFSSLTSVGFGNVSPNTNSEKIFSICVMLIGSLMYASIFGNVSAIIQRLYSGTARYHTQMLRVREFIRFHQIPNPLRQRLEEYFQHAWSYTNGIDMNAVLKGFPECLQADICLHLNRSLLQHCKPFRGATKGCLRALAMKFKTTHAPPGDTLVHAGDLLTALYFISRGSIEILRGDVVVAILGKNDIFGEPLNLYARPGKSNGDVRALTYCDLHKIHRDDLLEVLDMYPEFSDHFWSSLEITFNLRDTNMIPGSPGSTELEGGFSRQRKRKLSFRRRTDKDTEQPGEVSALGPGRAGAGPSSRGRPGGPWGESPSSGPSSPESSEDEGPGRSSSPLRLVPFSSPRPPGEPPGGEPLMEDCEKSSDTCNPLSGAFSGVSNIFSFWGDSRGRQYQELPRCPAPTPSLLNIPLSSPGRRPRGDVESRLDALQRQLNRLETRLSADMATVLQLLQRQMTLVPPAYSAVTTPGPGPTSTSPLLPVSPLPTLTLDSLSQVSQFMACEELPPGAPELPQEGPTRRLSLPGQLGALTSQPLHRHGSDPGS
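Further: peak tail current of the secondary pulse compared with the same well before compound.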

Row | Compound | hERG current change (%, negative = inhibition) at 10uM [%]
1 | CC(OC(=O)c1cccs1)C(=O)NC1CC1 (stereo not drawn) | -5.98
2 | S=C1NCCc2ccccc2C1c1ccccc1 (stereo not drawn) | -14.5
3 | O=[N+]([O-])c1ccc(S(=O)(=O)N2CCC3(CC2)OCCN3S(=O)(=O)c2cccs2)cc1 | -50.4
4 | Cc1ccc(-c2noc(CN3CCC(C(N)=O)CC3)n2)cc1 | 21.9
5 | CCN(CC)c1ccc(NC(=O)Cn2cc3c(n2)CCC(C)C3)c(C)c1 (stereo not drawn) | -3.35
6 | COc1cc(O)c(C(CCN2CCCC2)c2ccc3c(c2)OCO3)c(OC)c1 (stereo not drawn) | -72.5
7 | O=C(CN(C1CCCCC1)S(=O)(=O)c1ccccc1)N1CCCC1 | -59.3
8 | CCOc1ccc(CN2CCN(CCCc3ccccc3)C(CCO)C2)cc1 (stereo not drawn) | -75.5
9 | Cc1ccc(S(=O)(=O)CCC(=O)OCC(=O)N2c3ccccc3CC2C)cc1 (stereo not drawn) | 13
10 | COC(=O)Cn1cc(C(=O)C2CC2)c2ccccc21 | 2.2
11 | Cc1ccc(NCC(O)C(O)C(O)CO)cc1C (stereo not drawn) | 14.9
12 | COc1cccc(C2CC(c3ccc(NS(C)(=O)=O)cc3)=NN2C(=O)c2ccccc2)c1OC (stereo not drawn) | -64.4
13 | CN(C)CCCN=Cc1c(O)n(CCc2ccccc2)c(=O)[nH]c1=O | -0.99
14 | O=C(O)c1ccc2c(c1)CCC2 | 9.54
15 | COc1cccc(CN(C)C(=O)c2ccccc2Sc2ccccc2C#N)c1 | -13.4
16 | COc1cccc(NC(=O)C(NCC(C)(C)CN(C)C)c2ccccc2)c1.O=C(O)C(=O)O (stereo not drawn) | -48.4
17 | COc1cc2c(C(=O)N3CCN(C)CC3)c(C)n(-c3ccccc3)c2cc1Br | -54.7
18 | CCS(=O)(=O)N1CCC(C(=O)N2CCOCC2)CC1 | 12
19 | O=C(NCCN1CCOCC1)c1cc(Sc2ccc(F)cc2F)nc2ccccc12 | -42.8
20 | Cc1nnc(SCc2ccc(F)cc2)n1NC/C=C/c1ccccc1 | -18.6
21 | CCN(CC)CCNC(=O)NC(=O)c1ccc(Cl)cc1 | -63
22 | O=C(C[n+]1ccc(C(=O)N/N=C/c2ccc(O)cc2)cc1)c1ccccc1.[Br-] | -6.07
23 | COc1ccc(NS(=O)(=O)c2cccc(C(=O)NC3CCN(Cc4ccccc4)CC3)c2)cc1 | -46.7
24 | Cc1ccc(-n2cc(CN3CCNC(=O)CC3)c(-c3cccc(C)c3)n2)cc1 | -0.817

Row | Compound | hERG current change (%, negative = inhibition) at 10uM [%]
25 | CC1CCN(C(=O)C(C)c2ccc([N+](=O)[O-])cc2)CC1 (stereo not drawn) | -3.41
26 | COc1ccc(S(=O)(=O)NCC2CCCN(CC(C)(C)C)C2)cc1 (stereo not drawn) | 14.9
27 | Cc1oc(-c2cccs2)nc1CN1CCN(CCC(C)C)C(CCO)C1 (stereo not drawn) | -27.6
28 | O=C(NCCOc1ccccc1Cl)c1ncn[nH]1 | -2.83
29 | CC(C)(C)C(=O)NC(NC(=O)C(C)(C)C)c1ccc([N+](=O)[O-])cc1 | 8.18
30 | CCOc1ccc(NC(=O)[C@@H]2CCCN2C(=O)c2cccs2)cc1S(=O)(=O)N1CCCCC1 | 10.5
31 | Cc1ccc(-c2nn3c(C)nnc3c3ccccc23)cc1S(=O)(=O)NCc1ccco1 | -33.3
32 | CC1=NN(C(=O)c2ccc(Cn3cc(Br)c([N+](=O)[O-])n3)o2)C(O)(C(F)(F)F)C1 (stereo not drawn) | -16.6
33 | Cc1ccc(-n2c(=O)[nH]c3ncccc3c2=O)cc1 | 30.2
34 | Cn1cc(SCC(=O)Nc2nc3ccccc3s2)c2ccccc21 | -5.6
35 | Cc1ccc(C=Nc2ccc(N(C)C)cc2)o1 | -0.267
36 | CC(C)NC(=O)[C@@H]1CSC2c3ccccc3C(=O)N21 (stereo partly drawn) | 12.7
37 | O=[N+]([O-])/C=C/c1ccc2c(ccn2Cc2ccccc2)c1 | 15.8
38 | Cn1c(=NC(=O)C2=NNC(=O)CC2)sc2ccccc21 | 15.2
39 | Nc1c(Cl)cc(C2=NCCn3c2c2ccc(C(F)(F)F)cc2[n+]3[O-])cc1Cl | -26.1
40 | NS(=O)(=O)c1ccc(NC(=O)COC(=O)CCC2CCCCC2)cc1 | -5.65
41 | COc1ccc(-n2c(=O)c(CCC(=O)N(C)Cc3ccccc3C)nc3ccccc32)cc1 | -50.4
42 | COc1ccc(C(=O)NCC(=O)OCC(=O)c2ccc(Cl)cc2)cc1OC | -58.6
43 | CCN(CC)C1CCN(C(=O)c2cc(COc3ccc(F)cc3Cl)on2)C1 (stereo not drawn) | -70
44 | COc1ccc(C(=O)NC2CCN(CC(=O)Nc3cccc(OC)c3)CC2)cc1 | -25.4
45 | NCCCC[C@H]1CN=C(N)N1CCCCC1CCCCC1 | -3.84
46 | COc1ccc(CSc2nncn2N)cc1Br | 4.98
47 | Cc1ccccc1OCC(=O)NNC(=O)CN1C(=O)c2ccccc2C1=O | -9.07
48 | Cc1ccc(N(Cc2ccccc2)C(=O)c2cccc(S(=O)(=O)N3CCN(C)CC3)c2)cc1 | -52.7
